Laboratory results from PubChem BioAssay (Tox21).
Inconclusive results are not listed. The source made the active and inactive calls. Unless noted, the call rests on the fitted dose curve; in most records, active means well fitted curve in the direction sought with a large enough effect in the repeat runs; inconclusive means weak or mixed curves; inactive means no such curve, though single readings can be large; an effect the other way counts as inactive or inconclusive.

How the values were obtained:
[1] = qHTS assay to identify small molecule agonists of the estrogen receptor alpha (ER-alpha) signaling pathway in the presence of an antagonist - cell viability counter screen (AID 1259386);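 further: series mostly up to about 92 µM; cells exposed to compounds for 22 h at 37 °C before the viability read; nearly all actives have a fitted effect of over 30% in size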
Procedure, shortened: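 VM7Luc4E2 cells (endogenous full-length ER-alpha, 4×ERE-luciferase) were held 5 days in phenol red-free medium with 10% charcoal-stripped FBS, plated, then given 10.0nM ICI-182,780 and compounds at 15 concentrations for 22hr at 37C; viability read by CellTiter-Fluor fluorescence.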

[2] = target: Progesterone receptor (Homo sapiens) (UniProt P06401); assay: qHTS assay to identify small molecule agonists of the progesterone receptor (PR) signaling pathway (AID 1346784; calls by dose curve; further: nearly all actives have a fitted effect of over 30% in size)
Sequence of Progesterone receptor (Homo sapiens) (P06401 whole entry, looked up): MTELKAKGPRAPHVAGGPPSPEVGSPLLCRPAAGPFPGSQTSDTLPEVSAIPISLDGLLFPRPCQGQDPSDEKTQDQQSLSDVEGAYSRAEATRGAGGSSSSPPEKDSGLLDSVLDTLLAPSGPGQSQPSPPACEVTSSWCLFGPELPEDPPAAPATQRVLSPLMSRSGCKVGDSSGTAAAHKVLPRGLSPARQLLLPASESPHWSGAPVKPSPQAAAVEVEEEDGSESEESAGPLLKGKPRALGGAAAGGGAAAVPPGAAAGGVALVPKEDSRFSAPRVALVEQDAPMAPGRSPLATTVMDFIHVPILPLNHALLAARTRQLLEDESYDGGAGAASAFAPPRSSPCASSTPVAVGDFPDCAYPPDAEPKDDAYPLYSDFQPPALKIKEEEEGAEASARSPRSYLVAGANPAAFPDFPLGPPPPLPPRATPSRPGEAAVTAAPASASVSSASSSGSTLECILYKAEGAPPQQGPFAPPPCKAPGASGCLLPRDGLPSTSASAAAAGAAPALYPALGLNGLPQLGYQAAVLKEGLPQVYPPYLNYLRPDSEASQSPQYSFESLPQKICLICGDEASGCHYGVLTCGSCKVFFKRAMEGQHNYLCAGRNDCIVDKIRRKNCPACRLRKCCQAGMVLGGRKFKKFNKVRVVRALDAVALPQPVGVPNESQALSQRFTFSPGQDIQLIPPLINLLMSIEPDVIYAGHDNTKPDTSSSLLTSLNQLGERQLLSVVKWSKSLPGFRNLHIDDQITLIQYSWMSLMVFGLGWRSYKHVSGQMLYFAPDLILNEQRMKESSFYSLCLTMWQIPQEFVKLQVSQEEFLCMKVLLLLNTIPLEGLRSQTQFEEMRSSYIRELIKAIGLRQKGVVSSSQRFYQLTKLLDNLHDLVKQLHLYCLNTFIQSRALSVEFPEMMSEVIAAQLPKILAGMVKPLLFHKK
Procedure, shortened: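 Cells (PR-UAS-bla HEK 293T, GripTite) were plated in assay medium containing 2% charcoal-stripped FBS and incubated 6 hr. Test compounds in DMSO were added for 16 hr at 37C. FRET substrate was then loaded for 2 hr at room temperature before fluorescence reading.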

[3] = qHTS assay to identify small molecule antagonists of the progesterone receptor (PR) signaling pathway - cell viability counter screen (AID 1346798); further: series mostly up to about 92 µM; nearly all actives have a fitted effect of over 50% in size
Procedure, shortened: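 Counter screen for cytotoxicity: viability of PR-UAS-bla HEK293T cells was measured with CellTiter-Glo luminescence following 16 hr compound exposure in the presence of R5020.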

[4] = qHTS assay to identify small molecule agonists of the progesterone receptor (PR) signaling pathway - cell viability counter screen (AID 1346799; calls by dose curve; further: nearly all actives have a fitted effect of over 45% in size)
Procedure, shortened: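 Cells (PR-UAS-bla HEK293T) are plated at 3,000/well in 2% charcoal-stripped FBS medium, rested 6 hr, dosed and incubated 16 hr at 37C. CellTiter-Glo is then added and luminescence measured after 30 min at room temperature.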

[5] = qHTS assay to identify small molecule antagonists of the TGF-beta/Smad signaling pathway - cell viability counter screen (AID 1346824); further: nearly all actives have a fitted effect of over 50% in size
Procedure, shortened: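 SBE-bla HEK 293T cells were plated overnight at 37 C, then given compounds in DMSO plus TGF-beta1 (added as 0.25 ng/mL solution) for 5 hr. After the bla read, CellTiter-Glo was added to the same wells and luminescence read after 30 min at room temperature.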

[6] = qHTS assay to identify small molecule agonists of the TGF-beta/Smad signaling pathway - cell viability counter screen (AID 1346829); further: top concentration of the series differs between compounds; nearly all actives have a fitted effect of over 45% in size
Procedure, shortened: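 Cytotoxicity counter screen: CellTiter-Glo luminescence (30 min, room temperature) measured in the SBE-bla HEK 293T reporter wells after 5 hr compound treatment at 37 C and the 2 hr substrate step.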

[7] = qHTS assay to identify small molecule agonists of the TGF-beta/Smad signaling pathway (AID 1346859; active means well fitted activation curve with a large enough effect in the signal ratio in the repeat runs, not every such curve was filed as active; the % refers to the signal ratio; further: series mostly up to about 77 µM)
Procedure, shortened: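 Reporter line: HEK 293T with stably integrated SBE-controlled beta-lactamase. Compound exposure lasts 5 hr at 37 C and 5% CO2; substrate loading follows for 2 hr at room temperature, with emission read at 460 and 530 nm.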

[8] = target: Thyrotropin-releasing hormone receptor (Homo sapiens) (UniProt P34981); assay: qHTS assay to identify small molecule antagonists of the thyrotropin-releasing hormone receptor (TRHR) signaling pathway (AID 1346877; active means well fitted inhibition curve with a large enough effect in the repeat runs, not every such curve was filed as active; further: series mostly up to about 51 µM)
Sequence of Thyrotropin-releasing hormone receptor (Homo sapiens) (P34981 whole entry, looked up): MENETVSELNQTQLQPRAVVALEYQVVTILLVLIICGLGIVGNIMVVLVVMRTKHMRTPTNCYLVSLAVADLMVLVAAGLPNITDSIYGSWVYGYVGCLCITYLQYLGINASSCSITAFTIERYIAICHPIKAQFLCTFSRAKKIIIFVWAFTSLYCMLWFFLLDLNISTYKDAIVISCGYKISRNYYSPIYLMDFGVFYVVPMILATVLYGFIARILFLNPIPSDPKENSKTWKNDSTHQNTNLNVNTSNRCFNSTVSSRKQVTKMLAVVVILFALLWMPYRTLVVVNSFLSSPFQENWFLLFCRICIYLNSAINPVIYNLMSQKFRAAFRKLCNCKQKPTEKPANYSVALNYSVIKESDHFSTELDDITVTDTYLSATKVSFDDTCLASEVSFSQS
Procedure, shortened: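 TRHR-expressing HEK293 cells were seeded, cultured 18 h at 37 °C, then loaded with calcium dye for 2 h. Compounds were pre-incubated 5 min at room temperature before 1 nM TRH (final) was added, and kinetic fluorescence was recorded for 3 min.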

[9] = target: Thyrotropin-releasing hormone receptor (Homo sapiens) (UniProt P34981); assay: qHTS assay to identify small molecule agonists of the thyrotropin-releasing hormone receptor (TRHR) signaling pathway (AID 1346891; calls by dose curve; further: series mostly up to about 58 µM)
Procedure, shortened: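 Cells: TRHR-Hek293, seeded and incubated 18 h. Dye loading: 2 h at 37 °C. Compound added from DMSO stock by pin tool. Read-out: kinetic calcium fluorescence over 3 min.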

[10] = Human pregnane X receptor (PXR) small molecule agonists, qHTS cell viability counter screen (AID 1346977); further: nearly all actives have a fitted effect of over 50% in size
Procedure, shortened: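 Cytotoxicity counter screen run in the same wells as the PXR luciferase assay, using PXR-Luc HepG2 cells in charcoal-stripped serum medium. Viability: CellTiter-Fluor fluorescence after 24hr compound treatment.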

[11] = Caspase-3/7 induction in HepG2 cells by small molecules, qHTS assay (AID 1346978); further: nearly all actives have a fitted effect of over 15% in size
Procedure, shortened: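 Wild-type HepG2 cells (2,000/well) were settled 5 h at 37 C, 5% CO2, then exposed to compounds in DMSO for 17 h. Caspase-3/7 activity was read by luminescence 30 min after adding Caspase-Glo 3/7 reagent at room temperature.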

[12] = Caspase-3/7 induction in HepG2 cells by small molecules, qHTS cell viability counter screen (AID 1346981); further: nearly all actives have a fitted effect of over 30% in size; further: potency means the concentration at half of the fitted maximal effect; on activity change, negative = cytotoxicity: series mostly up to about 92 µM
Procedure, shortened: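 Wild-type HepG2 cells (2,000/well) were allowed to settle for 5 hr at 37 C, 5% CO2, then dosed with compounds in DMSO by pin transfer. After 16 hr at 37 C, CellTiter-Fluor was added and fluorescence read 1 hr later.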

[13] = Caspase-3/7 induction in CHO-K1 cells by small molecules, qHTS assay (AID 1346980); further: nearly all actives have a fitted effect of over 15% in size
Procedure, shortened: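 Wild-type cells were seeded at 1,500 per well and settled 5 hr at 37 C, 5% CO2, then exposed to DMSO-dissolved compounds for 17 hr. Caspase-Glo 3/7 reagent was added, and luminescence was read after 30min at room temperature.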

[14] = Caspase-3/7 induction in CHO-K1 cells by small molecules, qHTS cell viability counter screen (AID 1346979); further: nearly all actives have a fitted effect of over 35% in size
Procedure, shortened: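 Cytotoxicity counter screen run in parallel with the caspase-3/7 assay: CHO-K1 cells, 16hr compound treatment at 37C, then CellTiter-Fluor for 1hr before fluorescence reading.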

[15] = target: Nuclear receptor subfamily 1 group I member 2 (Homo sapiens) (UniProt O75469); assay: Human pregnane X receptor (PXR) small molecule agonists, qHTS assay (AID 1346982); further: nearly all actives have a fitted effect of over 35% in size
Sequence of Nuclear receptor subfamily 1 group I member 2 (Homo sapiens) (O75469 whole entry, looked up): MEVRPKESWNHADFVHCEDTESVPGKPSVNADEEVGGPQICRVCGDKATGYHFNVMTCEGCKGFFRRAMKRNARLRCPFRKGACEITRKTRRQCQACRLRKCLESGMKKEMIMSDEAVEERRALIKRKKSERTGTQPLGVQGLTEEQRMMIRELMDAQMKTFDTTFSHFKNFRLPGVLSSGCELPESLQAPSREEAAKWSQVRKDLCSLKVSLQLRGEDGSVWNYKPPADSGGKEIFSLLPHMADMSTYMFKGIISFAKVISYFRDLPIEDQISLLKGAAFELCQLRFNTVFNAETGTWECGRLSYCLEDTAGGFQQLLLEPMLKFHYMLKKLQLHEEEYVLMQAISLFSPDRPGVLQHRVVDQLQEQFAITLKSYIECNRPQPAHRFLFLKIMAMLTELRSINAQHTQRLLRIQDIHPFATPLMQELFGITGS
Procedure, shortened: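 PXR-Luc HepG2 cells (CYP3A4 promoter-driven luciferase) were seeded in medium with 5% charcoal-stripped FBS, left 5 hr at 37 C, then exposed to compounds in DMSO for 24 hr. Luminescence was read after ONE-Glo addition.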

[16] = target: Nuclear receptor subfamily 1 group I member 2 (Rattus norvegicus) (UniProt Q9R1A7); assay: Rat pregnane X receptor (rPXR) activation by small molecules, qHTS assay (AID 1346983); settings: rPXR luciferase reporter cells, One-Glo luminescence, 24 h; active compounds read high; further: nearly all actives have a fitted effect of over 20% in size
Sequence of Nuclear receptor subfamily 1 group I member 2 (Rattus norvegicus) (Q9R1A7 whole entry, looked up): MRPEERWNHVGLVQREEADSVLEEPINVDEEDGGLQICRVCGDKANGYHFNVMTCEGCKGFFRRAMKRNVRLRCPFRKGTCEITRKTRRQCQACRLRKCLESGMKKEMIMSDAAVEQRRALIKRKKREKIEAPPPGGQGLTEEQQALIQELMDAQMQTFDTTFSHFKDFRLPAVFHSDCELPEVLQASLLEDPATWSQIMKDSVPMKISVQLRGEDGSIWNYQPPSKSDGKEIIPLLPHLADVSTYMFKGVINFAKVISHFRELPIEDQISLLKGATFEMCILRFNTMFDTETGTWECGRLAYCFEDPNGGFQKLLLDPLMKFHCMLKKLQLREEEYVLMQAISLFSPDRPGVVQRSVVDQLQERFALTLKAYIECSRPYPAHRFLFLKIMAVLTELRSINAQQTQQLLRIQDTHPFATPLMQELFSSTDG
Procedure, shortened: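 Cell-based rPXR luciferase reporter assay, 2,000 cells per well, rested 5hr at 37 C before compound addition in DMSO, then 24 hr at 37 C. One-Glo reagent was added and luminescence read after 30 min at room temperature.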

[17] = target: Nuclear receptor subfamily 1 group I member 2 (Homo sapiens) (UniProt O75469); assay: CYP3A4 induction through human pregnane X receptor (PXR) by small molecules, qHTS assay (AID 1346984); further: nearly all actives have a fitted effect of over 40% in size
Procedure, shortened: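 DPX-2 cells (HepG2 co-transfected with PXR and CYP3A4 promoter-luciferase) treated with compounds 24 h at 37C; luciferin-IPA CYP3A4 substrate 3uM final added for 3 h, then One-Glo; luminescence read. qHTS format.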

[18] = target: Nuclear receptor subfamily 1 group I member 2 (Homo sapiens) (UniProt O75469); assay: Human pregnane X receptor (PXR) activation by small molecules, qHTS assay (AID 1346985); further: nearly all actives have a fitted effect of over 40% in size
Procedure, shortened: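 DPX-2 cells (HepG2 co-transfected with a PXR response element and a CYP3A4-promoter luciferase construct) were seeded at 2,000 per well, rested 5 hr at 37C, then exposed to DMSO-dissolved compounds for 24 hr. Activation was read as luciferase luminescence.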

[19] = target: Progesterone receptor (Homo sapiens) (UniProt P06401); assay: qHTS assay to identify small molecule antagonists of the progesterone receptor (PR) signaling pathway (AID 1346795; active means well fitted inhibition curve with a large enough effect in the signal ratio in the repeat runs, not every such curve was filed as active; the % refers to the signal ratio)
Procedure, shortened: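 Antagonist mode: compounds tested against 1 nM (final) promegestone stimulation in HEK293T cells expressing PR-UAS-bla reporter, 16 hr at 37C, 5% CO2; beta-lactamase activity detected via B/G FRET substrate after 2 hr at room temperature.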
On the % scale 0 is the no-effect control and ±100 the full control effect.

C=C(C)C(=O)OCCOP(=O)(O)OCCOC(=O)C(=C)C
inactive: Potency [1] | Potency [2] | Potency [3] | Potency [4] | outcome [5] | outcome [6] | outcome [7] | outcome [8] | outcome [9] | Potency [10] | Potency [11] | Potency [12]

O=C(c1ccc(O)cc1)c1ccc(O)c(O)c1O
active: Potency [12] 54.7 µM
inactive: Potency [2] | Potency [3] | Potency [4] | outcome [5] | outcome [6] | outcome [7] | outcome [8] | outcome [9] | Potency [11] | outcome [13]

CCc1ccc(C=O)cc1
inactive: Potency [1] | Potency [2] | Potency [4] | outcome [6] | outcome [7] | outcome [8] | outcome [9] | Potency [10] | Potency [11] | Potency [14] | outcome [13] | Potency [12] | Potency [15]

COc1cc(N)ccc1C
inactive: Potency [1] | Potency [2] | Potency [3] | outcome [6] | outcome [7] | Potency [11] | Potency [14] | outcome [13] | Potency [12]

COc1cc2c(cc1OC)[C@@H]1CC(=O)[C@@H](CC(C)C)CN1CC2
inactive: Potency [1] | Potency [2] | Potency [3] | Potency [4] | outcome [5] | outcome [6] | outcome [7] | outcome [8] | outcome [9] | Potency [10] | outcome [13] | Potency [12]

O=S(=O)(O)c1cc(O)c2ccc(Nc3ccccc3)cc2c1
inactive: Potency [2] | Potency [3] | Potency [4] | outcome [5] | outcome [6] | outcome [7] | outcome [8] | outcome [9] | Potency [10] | Potency [11] | outcome [13] | Potency [15]

CCCOC(OCCC)OCCC
inactive: Potency [1] | Potency [2] | Potency [4] | outcome [5] | outcome [6] | outcome [7] | Potency [10] | Potency [11] | Potency [14] | outcome [13] | Potency [12] | Potency [15]

CC(C)CCCCOC(=O)c1ccccc1C(=O)OCCCCC(C)C
inactive: Potency [1] | Potency [2] | Potency [3] | Potency [4] | outcome [5] | outcome [6] | outcome [7] | outcome [8] | outcome [9] | Potency [10] | Potency [11] | outcome [13] | Potency [12]

Oc1cn2c(n1)Nc1ccc(Cl)c(Cl)c1C2
inactive: activity change, negative = cytotoxicity [1] 5.64% [at 19 µM] | activation [2] -0.586% [at 19 µM] | activity change, negative = cytotoxicity [3] 6.36% [at 18.9 µM] | activity change, negative = cytotoxicity [4] 10.9% [at 19 µM] | viability change, negative = cytotoxic [5] 8.57% [at 15.8 µM] | activation [7] -0.288% [at 15.8 µM] | activity change, negative = cytotoxicity [10] -3.42% [at 19 µM] | activity change, negative = cytotoxicity [12] 6.29% [at 19 µM] | max activation [16] 0.479% | Potency [17] | Potency [18]

CCCCNc1ccc(C(=O)OCCN(C)C)cc1
inactive: Potency [1] | Potency [2] | Potency [3] | Potency [4] | outcome [5] | outcome [7] | outcome [9] | Potency [10] | Potency [11] | Potency [14] | outcome [13] | Potency [12] | max activation [16] -1.52%

CC(C)C[C@H](NC(=O)CNC(=O)[C@H](Cc1ccc(O)cc1)NC(=O)[C@H](CO)NC(=O)[C@H](Cc1c[nH]c2ccccc12)NC(=O)[C@H](Cc1cnc[nH]1)NC(=O)[C@@H]1CCC(=O)N1)C(=O)N[C@@H](CCCN=C(N)N)C(=O)N1CCC[C@H]1C(=O)NCC(N)=O (stereo in doubt)
inactive: Potency [1] | Potency [2] | Potency [3] | outcome [5] | outcome [6] | outcome [7] | outcome [8] | outcome [9] | Potency [11] | Potency [14] | outcome [13] | Potency [12] | Potency [15]

Cc1cc2cc3c(C)cc(=O)oc3c(C)c2o1
inactive: Potency [1] | Potency [2] | Potency [3] | Potency [4] | outcome [5] | outcome [6] | outcome [7] | outcome [8] | outcome [9] | Potency [11] | outcome [13] | Potency [12] | Potency [17] | Potency [18]

CCCCCOC(=O)CCC
inactive: Potency [1] | Potency [2] | Potency [3] | Potency [4] | outcome [5] | outcome [6] | outcome [7] | Potency [11] | Potency [14] | outcome [13] | Potency [15]

CC(=O)c1sc(C)nc1C
inactive: Potency [1] | Potency [2] | Potency [3] | Potency [4] | outcome [5] | outcome [6] | outcome [7] | outcome [8] | outcome [9] | Potency [10] | Potency [11] | Potency [14] | Potency [15]

C#CC(C)N(C)C(=O)Nc1ccc(Cl)cc1 (stereo not drawn)
inactive: Potency [1] | Potency [2] | Potency [4] | outcome [7] | outcome [9] | Potency [10] | Potency [11] | Potency [14] | outcome [13] | Potency [12]

CC(CN)CC(C)(C)CCN (stereo not drawn)
inactive: Potency [2] | Potency [19] | Potency [3] | outcome [5] | outcome [6] | outcome [7] | outcome [8] | outcome [9] | Potency [10] | Potency [11] | outcome [13] | Potency [12] | Potency [15]

COc1nccnc1NS(=O)(=O)c1ccc(N)cc1
inactive: Potency [1] | Potency [3] | Potency [4] | outcome [5] | outcome [6] | outcome [7] | outcome [8] | outcome [9] | Potency [10] | Potency [11] | Potency [14] | Potency [12] | Potency [15] | max activation [16] 3.09% | Potency [17] | Potency [18]
